Shown is part of a subset that was picked to be rich in hits.
mcGAS MS inh = mouse cGAS inhibition by mass spec; Q8C6L5; recombinant mouse cGAS, cGAMP by RapidFire MS; inhibition, % at 12.5 µM; 130,000 compounds, 0.18% hits; AID 1259397;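 active means inhibition of cGAS enzyme activity at or above 60%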;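 further: enzyme stimulated by 45 bp dsDNA with ATP and GTP substrates; cGAMP share of summed cGAMP plus half ATP and half GTP signals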
Target sequence (Q8C6L5 whole entry, looked up): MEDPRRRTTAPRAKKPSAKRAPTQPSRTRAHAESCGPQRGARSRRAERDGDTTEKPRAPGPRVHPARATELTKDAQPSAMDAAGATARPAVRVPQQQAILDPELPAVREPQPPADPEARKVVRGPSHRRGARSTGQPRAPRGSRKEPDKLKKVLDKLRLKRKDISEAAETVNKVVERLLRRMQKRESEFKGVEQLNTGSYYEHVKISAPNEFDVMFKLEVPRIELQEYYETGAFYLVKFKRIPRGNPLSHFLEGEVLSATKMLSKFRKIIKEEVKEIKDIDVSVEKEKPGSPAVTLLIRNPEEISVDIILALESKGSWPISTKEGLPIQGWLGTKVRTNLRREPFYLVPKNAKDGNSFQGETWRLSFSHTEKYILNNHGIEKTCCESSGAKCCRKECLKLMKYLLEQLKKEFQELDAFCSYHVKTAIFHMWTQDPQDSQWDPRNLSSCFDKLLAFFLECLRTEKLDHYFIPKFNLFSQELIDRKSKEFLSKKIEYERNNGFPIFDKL
Numbers without * were called inactive; ! = not confirmed by another sample.

Cc1cccc(-c2cccc(CNC(=O)NCCS(C)(=O)=O)c2)c1 was read as mcGAS MS inh 3.
Screening CC1C(c2ccc(Cl)cc2)=[N+]([O-])C(C)(c2ccccc2)N1O (centres undefined) returned mcGAS MS inh -8.
For S=c1n(CN2CCCC2)nc(C2COc3ccccc3O2)n1-c1ccccc1 (centres undefined) the results were mcGAS MS inh -2.
`CC(C)(NS(=O)(=O)c1cccs1)c1ccc(Br)cc1` gave mcGAS MS inh -3.
For OC[C@H]1O[C@@H](Oc2ccc(O)cc2)[C@H](O)[C@@H](O)[C@@H]1O the results were mcGAS MS inh -10.
`Cc1cc2nc3c(=O)[nH]c(=O)nc-3n(CC(O)C(O)C(O)CO)c2cc1C` (centres undefined) gave mcGAS MS inh 4.
`Cc1ccccc1N=Cc1c(C(F)(F)F)[nH]n(-c2nc3ccccc3s2)c1=O` gave mcGAS MS inh 69*.
Screening CCOC(=O)Oc1cc2oc(=O)sc2cc1Br returned mcGAS MS inh 74*.
CCOC(=O)c1[nH]ncc1CN1CCCC(N2CCN(c3ccccc3OC)CC2)C1 (centres undefined) was read as mcGAS MS inh 5.
O=C1Oc2ccccc2C2c3sc(=O)[nH]c3SCC12 (centres undefined) was read as mcGAS MS inh 91*.
`CCc1noc(C(C)N2CCN(S(=O)(=O)c3c(C)c(C)c(C)c(C)c3C)CC2)n1` (centres undefined) gave mcGAS MS inh -3.
Screening COc1ccc(N2CCN(C(CNC(=O)c3cccc([N+](=O)[O-])c3)c3ccco3)CC2)cc1 (centres undefined) returned mcGAS MS inh -7.
Cc1ccc2oc(C(=O)N(Cc3ccccn3)C[C@@H]3CCC(=O)N3)cc2c1 was read as mcGAS MS inh -23.
`Brc1ccc2nc(-c3ccco3)c(Nc3ccc4c(c3)OCO4)n2c1` gave mcGAS MS inh 6.
Screening O=C(C1CC1c1ccc(Cl)c(Cl)c1)N1CCCn2ncnc21 (centres undefined) returned mcGAS MS inh 96*.
Clc1ccc2c(-n3ccnc3)ccnc2c1 was read as mcGAS MS inh 67*.
COC(=O)C(NCc1ccc(Cl)s1)C(C)(C)C (centres undefined) was read as mcGAS MS inh -3.
For Cc1ccc(NC(=O)c2ccc(S(N)(=O)=O)c(C)c2)cc1C the results were mcGAS MS inh -11.
O=C(Nc1cnn(C23CC4CC(CC(C4)C2)C3)c1)c1cc(-c2ccccc2)on1 was read as mcGAS MS inh 1.
O=C(O)[C@H]1C[C@@H](C(=O)N2CCCC2)CN(Cc2ccccn2)C1 was read as mcGAS MS inh 3.
For CC(C)(C)/[N+]([O-])=C/c1ccc(S(=O)(=O)O)cc1S(=O)(=O)O the results were mcGAS MS inh -6.
For CC(C)(C)OC(=O)Nc1ccncc1C(=O)c1ccccc1 the results were mcGAS MS inh -21.
For Fc1ccccc1N1CCN(Cn2[nH]c(-c3ccccc3)nc2=S)CC1 the results were mcGAS MS inh 5.
FC(F)(F)CCCN(Cc1ccsc1)CC1CCCO1 (centres undefined) was read as mcGAS MS inh -6.
`Cc1ccccc1CC1(CO)CCCN(C(=O)CN2CCOc3ccccc3C2)C1` (centres undefined) gave mcGAS MS inh -9.
For CSCC[C@@H](CO)NC(=O)c1cn(-c2ccccc2)nn1 the results were mcGAS MS inh -29.
O=c1c(O)c(-c2ccc(O)cc2)oc2cc(O)cc(O)c12 was read as mcGAS MS inh 11.
`N#Cc1ccc([N+](=O)[O-])c(O)c1` gave mcGAS MS inh -8.
Screening Cc1nc2nc(C)c(Br)c(=O)n2[nH]1 returned mcGAS MS inh 69*.
Screening Cc1ccc(C2=N/C(=C\C=C\c3ccccc3)C(=O)O2)cc1 returned mcGAS MS inh 32.
`O=C1CCC(NCc2ccc(C(=O)N3CCCC3)cc2)CCN1CC1CC1` (centres undefined) gave mcGAS MS inh -31.
`O=c1oc2ccccc2n1CCNc1cncc(Cl)n1` gave mcGAS MS inh 0.
O=C(c1ccco1)N1CCN(C(=O)c2ccc(Br)o2)CC1 was read as mcGAS MS inh -5.
Cc1cc(O)c(C=O)c(O)c1C(=O)O was read as mcGAS MS inh 82*.
Screening CCOCCCn1c(=N)c(C(=O)OCC)cc2c(=O)n3ccccc3nc21 returned mcGAS MS inh -14.
`CC(=O)c1cc(CC(=O)NC(C)c2cnn(-c3ccccn3)c2C)cs1` (centres undefined) gave mcGAS MS inh -3.
For O=C(c1scc2c1CCCC2)N1CCCC(O)(CO)C1 (centres undefined) the results were mcGAS MS inh -4.
For O=C(c1c(O)c2ccccc2oc1=O)C1CCC1 the results were mcGAS MS inh -2.
Screening Cc1ccc(C(=O)Nc2c(C)nc3c(C)cccn3c2=O)cc1C returned mcGAS MS inh -15.
Screening COc1ccccc1OCC1CN(C(=O)C2C=CCC=C2C)CCO1 (centres undefined) returned mcGAS MS inh -5.
CCN(CC)CCCC(C)Nc1c2ccc(Cl)cc2nc2ccc(OC)cc12 (centres undefined) was read as mcGAS MS inh 68*!.
Screening CCOCC(=O)Nc1ccc2c(c1)C(=O)N(C)c1cc(C)ccc1O2 returned mcGAS MS inh -9.
Cn1c(=O)c2c(nc3n2CCCN3c2ccc(F)cc2)n(C)c1=O was read as mcGAS MS inh -2.
For C=C(Br)CNC(=O)N1CCCN(C(=O)c2ccccc2Cl)CC1 the results were mcGAS MS inh -4.
Cc1csc(=O)n1CC(=O)NCCCCOc1ccc(Cl)cc1 was read as mcGAS MS inh -4.
`CCC(C)(C)NC(=O)c1cnc2c(cnn2C(C)C)c1` gave mcGAS MS inh -5.
For CC(=O)Oc1ccc(CN2C(=O)C(C)(C)ON=C2c2ccc(C)cc2)cc1 the results were mcGAS MS inh 87*.
For Nc1ccc2c(c1N)C(=O)c1ccccc1C2=O the results were mcGAS MS inh 4.
For CCOC(=O)CCC(=O)OC1C(OC2C(C)C(OC3CC(C)(OC)C(O)C(C)O3)C(C)C(=O)OC(CC)C(C)(O)C(O)C(C)C(=O)C(C)CC2(C)O)OC(C)CC1N(C)C (centres undefined) the results were mcGAS MS inh 99*.
Screening Cc1cc(OC(F)F)c(C(=O)Nc2c(C)nn(C(C)C)c2C)s1 returned mcGAS MS inh -3.
CC(=O)N1N=C(c2ccco2)OC1C(=O)N(CCC#N)CC1CCCO1 (centres undefined) was read as mcGAS MS inh -13.
Screening Cc1[nH]c2ccccc2c1N=Nc1ccc(SC(F)F)cc1 returned mcGAS MS inh -10.
COC(=O)N1CCN(CC(O)c2ccc(Br)cc2)CC1 (centres undefined) was read as mcGAS MS inh -19.
Screening CN(C)C(=O)Cc1ccccc1NC(=O)NCCCn1ccnc1 returned mcGAS MS inh 94*.
CC(C)CN1CCC1(C)C(=O)Nc1cccc(Oc2ccccc2)c1 (centres undefined) was read as mcGAS MS inh -4.
S=c1nc(-c2ccc(Cl)cc2)[nH]c2ccccc12 was read as mcGAS MS inh -1.
Cc1nnc2sc(-c3ccccc3NC(=S)NC(=O)c3cc4ccccc4o3)nn12 was read as mcGAS MS inh 71*.
Cc1ccccc1C1=NN2C(=N)/C(=C/c3ccc(F)cc3)C(=O)N=C2S1 was read as mcGAS MS inh -4.
Screening O=S(=O)(CCNS(=O)(=O)c1ccc(Br)cc1)Cc1ccccc1 returned mcGAS MS inh 1.
`Cc1cc(-c2ccc(NN=C3C=Cc4c(S(=O)(=O)O)cc(S(=O)(=O)O)c(N)c4C3=O)c(C)c2)ccc1NN=C1C=Cc2c(S(=O)(=O)O)cc(S(=O)(=O)O)c(N)c2C1=O` gave mcGAS MS inh 95*.
For N#C/C(=C\Nc1cccc(Cl)c1)C(=O)NC(=O)c1ccccc1 the results were mcGAS MS inh -4.
`Cn1ccnc1CN1CCCC(CCNS(C)(=O)=O)C1` (centres undefined) gave mcGAS MS inh -4.
For O=C(O)c1ccc(N=Nc2c(-c3ccccc3)[nH]n(-c3ccc([N+](=O)[O-])cc3)c2=O)cc1 the results were mcGAS MS inh 76*.
For Cn1cc(C#N)c(=O)n(CC(=O)N(Cc2ccccc2)CC(F)(F)F)c1=O the results were mcGAS MS inh -4.
For NC(=O)c1cccc(CC2CCN(C(=O)Cn3nc4ccccc4n3)C2)c1 (centres undefined) the results were mcGAS MS inh -16.
